Screens from PubChem BioAssay.
TDP1 cell CPT: DT40-hTDP1 cell growth loss with CPT | chicken DT40 Tdp1-/-;hTDP1 cells + 20 nM CPT, ATP luminescence, 48 h | Potency, µM (titrated, usually from 46.2 µM), for the others: at the highest dose activity change, negative = growth inhibition, most hits filed as inhibitors | actives 12% (n = 420,000); further: potency means the concentration at half of the fitted maximal effect; nearly all actives have a fitted effect of over 55% in size
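Cell growth measured by CellTiter-Glo luminescence after a minimum 48 h, 37 C compound exposure with 20 nM CPT in Tdp1-knockout DT40 cells stably expressing hTDP1, seeded 400/well; qHTS titration format.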
HT1080NT lethal: kills 2HG-producing HT-1080-NT fibrosarcoma cells; HT-1080-NT fibrosarcoma viability, CellTiter-Glo ATP luminescence, 48 h; Potency, µM (series often up to 46.1 µM), for the others: at the top dose activity, negative = less viability, hits mostly cytotoxic; actives 1.6% (n = 360,000);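 further: NT is the 2HG producing partner of a matched IDH1 knockdown line; potency means the concentration at half of the fitted maximal effect; 0% = DMSO-treated cells and -100% = media-only wells without cells; nearly all actives have a fitted effect of over 55% in size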
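A 48-hour cytotoxicity screen used HT-1080-NT cells plated 2 hours before compound delivery. ATP-based CellTiter-Glo luminescence measured viability, normalized to DMSO and no-cell controls.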
IL-1B inflam inh: inflammasome signaling inhibition, IL-1 beta readout | THP-1 LPS/ATP IL-1B secretion, AlphaLISA, 16 h; hits give low values | activity change, % at 57.5 µM | actives 4.7% (n = 360,000) | AID 743279; in the data active means activity change below about -50%; inconclusive means mostly about -30% to -49%
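THP-1 cells pretreated 1 hr with compounds (up to 57.5 uM final), then stimulated with LPS (250 ng/mL final) plus ATP (1.25 mM final); secreted IL-1B measured by AlphaLISA after 16 hr, decreased signal indicating inhibition.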
DT40 TDP1 no CPT: qHTS for Inhibitors of human tyrosyl-DNA phosphodiesterase 1 (TDP1): qHTS in cells in absence of CPT. DT40 Tdp1-/- hTDP1 cells, no CPT, ATP luminescence, 48 h. Potency, µM (titrated, usually from 46.2 µM), without a hit: at the top dose activity change, negative = growth inhibition, hits mostly inhibitors. actives 15% (n = 420,000); further: potency means the concentration at half of the fitted maximal effect; nearly all actives have a fitted effect of over 55% in size
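Cells were dispensed at 400 per well, compounds added by pin tool, plates incubated ≥48 hr at 37 °C, then CellTiter-Glo added for 30 min at room temperature before luminescence reading. Line: DT40 Tdp1-/- complemented with hTDP1; camptothecin omitted.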
HT1080 IDH1KD tx: HT-1080 IDH1 knockdown cell toxicity (counter line); HT-1080 IDH1 knockdown viability, ATP luminescence, 48 h; Potency, µM (titrated, usually from 46.1 µM), for inactives: top-dose activity, negative = toxicity, hits mostly cytotoxic; actives 2% (n = 360,000); AID 686971;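 further: potency means the concentration at half of the fitted maximal effect; 0% = DMSO wells and -100% = cell-free medium wells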
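Knockdown cells (IDH1KD HT-1080) received compounds 2 h after plating at 750 cells/well and were kept 48 h at 37 °C in 5% FBS RPMI. A CellTiter-Glo luminescence read gave % activity for curve fitting.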
ELG1 repair inh: blocks ELG1-dependent DNA repair in HEK293T cells. HEK293T ELG1-luciferase reporter, luminescence, 16 h; DNA damage induced by 5-fluorouridine. Potency, µM (doses to about 46.1 µM), for the others: at the highest dose activity change, negative = inhibition, hits mostly inhibitors. actives 2.3% (n = 330,000); further: potency means the concentration at half of the fitted maximal effect; nearly all actives have a fitted effect of over 55% in size
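Luminescence from the luciferase reporter, measured 30 min after ONE-Glo reagent at room temperature, was the read-out. Beforehand, 2,000 cells per well were exposed for 16 hr at 37 °C to 5-fluorouridine together with compound or vehicle.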
ELG1 FLuc counter: luciferase inhibition in cell-free luciferin readout for ELG1 hits. shares compounds with ELG1 repair inh. Potency, µM (top dose mostly 46.1 µM), without a hit: at the highest dose activity change, negative = inhibition, actives largely listed as inhibitors. cell-free firefly luciferase luminescence counter-screen, ViewLux. actives 3% (n = 350); further: potency means the concentration at half of the fitted maximal effect
ELG1-Luc inh: inhibits ELG1-dependent DNA repair in HEK293T cells, confirmed | shares compounds with ELG1 repair inh | HEK293T ELG1-luciferase levels, luminescence; cells co-treated with 5-fluorouridine | Potency, µM (titrated, usually from 46.1 µM), for inactives: at the top dose activity change, negative = inhibition, actives largely listed as inhibitors | actives 68% (n = 670) | AID 624248; further: potency means the concentration at half of the fitted maximal effect; nearly all actives have a fitted effect of over 55% in size
Target sequence (Q96QE3 whole entry, looked up): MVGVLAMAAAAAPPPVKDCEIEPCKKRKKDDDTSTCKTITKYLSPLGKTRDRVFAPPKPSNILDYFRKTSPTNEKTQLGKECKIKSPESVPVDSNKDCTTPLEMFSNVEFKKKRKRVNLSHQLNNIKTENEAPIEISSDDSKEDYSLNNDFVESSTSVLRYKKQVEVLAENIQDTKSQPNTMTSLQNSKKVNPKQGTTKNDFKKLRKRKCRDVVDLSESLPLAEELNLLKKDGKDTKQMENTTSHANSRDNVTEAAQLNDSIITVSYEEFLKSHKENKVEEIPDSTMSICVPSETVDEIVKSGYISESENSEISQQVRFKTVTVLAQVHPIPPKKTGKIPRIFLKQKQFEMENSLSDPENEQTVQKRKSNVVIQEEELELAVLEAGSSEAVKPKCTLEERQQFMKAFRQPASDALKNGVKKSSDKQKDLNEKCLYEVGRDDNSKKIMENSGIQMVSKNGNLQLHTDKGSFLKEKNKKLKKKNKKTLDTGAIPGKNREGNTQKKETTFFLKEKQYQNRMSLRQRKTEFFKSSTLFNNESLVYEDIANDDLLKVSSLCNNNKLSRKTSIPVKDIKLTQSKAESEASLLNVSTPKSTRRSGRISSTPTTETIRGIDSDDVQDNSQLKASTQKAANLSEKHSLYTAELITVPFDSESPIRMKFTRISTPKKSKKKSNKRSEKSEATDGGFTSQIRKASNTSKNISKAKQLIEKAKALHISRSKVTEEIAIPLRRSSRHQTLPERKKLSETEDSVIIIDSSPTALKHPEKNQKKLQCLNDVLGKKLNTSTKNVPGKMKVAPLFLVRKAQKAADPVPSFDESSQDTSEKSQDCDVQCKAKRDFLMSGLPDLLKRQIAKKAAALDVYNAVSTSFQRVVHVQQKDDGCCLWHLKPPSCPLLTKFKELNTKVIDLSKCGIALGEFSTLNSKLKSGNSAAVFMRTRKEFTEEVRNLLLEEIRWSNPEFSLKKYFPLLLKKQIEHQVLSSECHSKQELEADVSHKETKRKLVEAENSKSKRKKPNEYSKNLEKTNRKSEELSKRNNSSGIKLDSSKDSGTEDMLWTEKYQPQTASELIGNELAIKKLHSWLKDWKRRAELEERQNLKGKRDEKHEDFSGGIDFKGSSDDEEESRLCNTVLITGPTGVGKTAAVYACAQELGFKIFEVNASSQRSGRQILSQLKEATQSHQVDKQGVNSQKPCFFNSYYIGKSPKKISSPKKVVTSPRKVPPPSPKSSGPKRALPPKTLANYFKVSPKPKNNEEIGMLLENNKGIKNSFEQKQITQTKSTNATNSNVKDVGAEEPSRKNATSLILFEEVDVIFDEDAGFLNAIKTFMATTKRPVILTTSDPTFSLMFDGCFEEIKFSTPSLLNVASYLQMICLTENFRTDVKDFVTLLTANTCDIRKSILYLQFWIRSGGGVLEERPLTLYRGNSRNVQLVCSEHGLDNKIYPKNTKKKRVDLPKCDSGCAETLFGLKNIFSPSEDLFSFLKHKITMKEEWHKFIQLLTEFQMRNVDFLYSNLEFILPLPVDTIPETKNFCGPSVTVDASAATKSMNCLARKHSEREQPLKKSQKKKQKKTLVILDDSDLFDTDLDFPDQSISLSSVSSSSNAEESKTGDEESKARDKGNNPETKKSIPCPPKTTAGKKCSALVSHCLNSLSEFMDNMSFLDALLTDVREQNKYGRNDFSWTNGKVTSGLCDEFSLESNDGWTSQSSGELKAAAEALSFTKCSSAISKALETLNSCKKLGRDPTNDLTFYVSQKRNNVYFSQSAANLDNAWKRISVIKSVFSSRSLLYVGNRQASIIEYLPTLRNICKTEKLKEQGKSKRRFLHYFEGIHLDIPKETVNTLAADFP
ELG1 MMS Luc: confirmation of human ELG1 repair inhibitors, MMS stimulated; actives 53% (n = 670); shares compounds with ELG1 repair inh; Potency, µM (highest dose often 46.1 µM), inactives show at the highest dose activity change, negative = inhibition, usual class: inhibitors; HEK293T luciferase-tagged ELG1 level, MMS stimulated; AID 624249; further: potency means the concentration at half of the fitted maximal effect; nearly all actives have a fitted effect of over 60% in size
ELG1 5-FU: confirmation of ELG1 repair inhibitors: viability with 5FU. Potency, µM (top dose mostly 46.1 µM), for inactives: at the highest dose activity change, negative = viability loss, usual class: cytotoxic. AID 624250. shares compounds with ELG1 repair inh. 670 tested, under 10 active. cell viability with 5-FU, ELG1-dependent repair;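 further: ELG1-luc HEK293T cells cotreated with 5-fluorouridine at 10 µM final; potency means the concentration at half of the fitted maximal effect; viability measured 16 h after compound addition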
ELG1 MMS viab: confirmation of ELG1 repair inhibitors: viability with MMS | shares compounds with ELG1 repair inh | Cell viability with MMS, ELG1-dependent DNA repair | Potency, µM (doses to about 46.1 µM), without a hit: at the highest dose activity change, negative = viability loss, hits mostly cytotoxic | actives 33% (n = 670) | AID 624251;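 further: ELG1-luc HEK293T cells co-treated with 10 µM MMS; potency means the concentration at half of the fitted maximal effect; viability read 16 h after compound addition; nearly all actives have a fitted effect of over 60% in size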
ELG1 unstim viab: counter-screen for ELG1 repair inhibitors: unstimulated cell viability; shares compounds with ELG1 repair inh; cell viability counter-screen, unstimulated, luminescence; Potency, µM (top dose mostly 45.9 µM), inactives show at the top dose activity change, negative = loss of viability, actives largely listed as cytotoxic; actives 8% (n = 900); AID 624252;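 further: potency means the concentration at half of the fitted maximal effect; compound exposure lasted 16 hours before reading; nearly all actives have a fitted effect of over 55% in size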
FLuc biochem: firefly luciferase inhibition counter-screen; shares compounds with ELG1 repair inh; purified firefly luciferase, luminescence counter-screen; Potency, µM (doses to about 57.5 µM), for the others: top-dose activity, negative = inhibition, usual class: inhibitors; actives 10% (n = 350); AID 624253; further: potency means the concentration at half of the fitted maximal effect
Numbers without * were called inactive. Only some compounds are listed: those with a hit (about 19% of all), similar ones and a draw of the others. Unless noted, the call rests on the fitted dose curve; in most records, active means well fitted curve in the direction sought with a large enough effect; inconclusive means small, poorly fitted or top-dose-only effect, or another doubt; inactive means no such curve, though single readings can be large; an effect the other way counts as inactive or inconclusive. Unless noted, on the % scale 0 is the no-effect control and ±100 the full control effect.

Results for COc1cc(OC)cc(-c2cc3cc4c(cc3cn2)OCO4)c1 ?
TDP1 cell CPT: 0.65µM*; HT1080NT lethal: 0.92µM*; IL-1B inflam inh: 36; DT40 TDP1 no CPT: 0.52µM*; HT1080 IDH1KD tx: 0.58µM*; ELG1 repair inh: inconclusive; ELG1 unstim viab: inconclusive

What do the screens show for `COc1ccc(-c2noc(CCC(=O)N(C)c3cccc(C)c3)n2)cc1`?
TDP1 cell CPT: inconclusive; HT1080NT lethal: -10%; IL-1B inflam inh: -18; DT40 TDP1 no CPT: inconclusive; HT1080 IDH1KD tx: -9%; ELG1 repair inh: -3%

What do the screens show for `COCCCNc1nc(N)c([N+](=O)[O-])c(Nc2cc(OC)ccc2OC)n1`?
TDP1 cell CPT: 0%; HT1080NT lethal: -7%; DT40 TDP1 no CPT: inconclusive; HT1080 IDH1KD tx: -8%; ELG1 repair inh: 1.8µM*; ELG1-Luc inh: 1.1µM*; ELG1 MMS Luc: inconclusive; ELG1 5-FU: inconclusive; ELG1 MMS viab: -2%; ELG1 unstim viab: -7%

What do the screens show for `O=C(NCc1cccs1)c1cc(-c2ccccc2)on1`?
TDP1 cell CPT: -13%; HT1080NT lethal: 5%; IL-1B inflam inh: 26; DT40 TDP1 no CPT: -18%; HT1080 IDH1KD tx: 10%; ELG1 repair inh: inconclusive; ELG1 FLuc counter: 77%; ELG1 unstim viab: -14%; FLuc biochem: inconclusive

What do the screens show for `Cc1ccccc1OCC(=O)Nc1ccc(C)c(S(=O)(=O)N2CCCCCC2)c1`?
TDP1 cell CPT: inconclusive; HT1080NT lethal: 1%; IL-1B inflam inh: -22; DT40 TDP1 no CPT: inconclusive; HT1080 IDH1KD tx: 3%; ELG1 repair inh: 1.3µM*; ELG1-Luc inh: 28µM*; ELG1 MMS Luc: 6.3µM*; ELG1 5-FU: inconclusive; ELG1 MMS viab: 8.9µM*; ELG1 unstim viab: -19%

How did COc1cccc(-c2nc(-c3ccc4c(c3)-c3ccccc3S4(=O)=O)c(-c3ccccc3)[nH]2)c1OC do in these assays?
TDP1 cell CPT: 7.3µM*; HT1080NT lethal: -5%; IL-1B inflam inh: -25; DT40 TDP1 no CPT: 4.1µM*; HT1080 IDH1KD tx: -4%; ELG1 repair inh: 2.6µM*; ELG1-Luc inh: 3.5µM*; ELG1 MMS Luc: -16%; ELG1 5-FU: inconclusive; ELG1 MMS viab: inconclusive; ELG1 unstim viab: -2%

What do the screens show for `CC1CN(c2ccc([N+](=O)[O-])cc2C#N)CC(C)O1` (stereo not given)?
TDP1 cell CPT: 4%; HT1080NT lethal: 10%; IL-1B inflam inh: 1; DT40 TDP1 no CPT: -7%; HT1080 IDH1KD tx: 11%; ELG1 repair inh: inconclusive

How did COc1ccc(/C=C/C(=O)O/N=C(\N)c2ccccn2)cc1OC do in these assays?
TDP1 cell CPT: -9%; HT1080NT lethal: -3%; IL-1B inflam inh: 2; DT40 TDP1 no CPT: -14%; HT1080 IDH1KD tx: -4%; ELG1 repair inh: inconclusive; ELG1 unstim viab: -9%

Results for COc1cc(-c2ccccc2)nc(N)n1 ?
TDP1 cell CPT: 0%; HT1080NT lethal: -8%; IL-1B inflam inh: 18; DT40 TDP1 no CPT: -1%; HT1080 IDH1KD tx: 1%; ELG1 repair inh: inconclusive

Results for CCOC(=O)c1[nH]ncc1CN1CCN(Cc2ccccc2)C(CCO)C1 (stereo not given) ?
TDP1 cell CPT: 2%; HT1080NT lethal: -3%; IL-1B inflam inh: 18; DT40 TDP1 no CPT: 8%; HT1080 IDH1KD tx: 5%; ELG1 repair inh: -13%

How did COc1ccc(-c2cc(=O)oc3c(C)c(OC(=O)c4cccs4)ccc23)cc1 do in these assays?
TDP1 cell CPT: 3.7µM*; HT1080NT lethal: -7%; IL-1B inflam inh: -6; DT40 TDP1 no CPT: inconclusive; HT1080 IDH1KD tx: -1%; ELG1 repair inh: 4.1µM*; ELG1-Luc inh: 4.4µM*; ELG1 MMS Luc: inconclusive; ELG1 5-FU: -4%; ELG1 MMS viab: -2%; ELG1 unstim viab: -6%

How did CC1Oc2ccccc2N(Cc2cccc(F)c2)C1=O (stereo not given) do in these assays?
TDP1 cell CPT: -15%; HT1080NT lethal: -10%; IL-1B inflam inh: 5; DT40 TDP1 no CPT: -20%; HT1080 IDH1KD tx: -1%; ELG1 repair inh: inconclusive

How did CC1CCCCN1c1ncnc(N)c1[N+](=O)[O-] (stereo not given) do in these assays?
TDP1 cell CPT: inconclusive; HT1080NT lethal: -18%; IL-1B inflam inh: -78*; DT40 TDP1 no CPT: inconclusive; HT1080 IDH1KD tx: 1%; ELG1 repair inh: 3.3µM*; ELG1-Luc inh: 7.1µM*; ELG1 MMS Luc: 14µM*; ELG1 5-FU: 2%; ELG1 MMS viab: inconclusive; ELG1 unstim viab: 6%
